± gives the standard deviation of the averaged measurements. In all, about 4,000 sequences were measured (“arbitrary fluorescence units”: median about 830, highest 2% from about 6,500 on). What follows is part of a selection rich in the highest values, with near analogues and random picks from the rest.
These sequences were tested against RUNX1 (UniProt Q01196) (assay: RUNX1 binding intensity (PBM fluorescence), RUNX1 alone (arbitrary fluorescence units); higher = stronger binding). Conditions: RUNX1 concentration 2 nM; ETS1 concentration 0 nM.
RUNX1, sequence (Q01196 whole entry): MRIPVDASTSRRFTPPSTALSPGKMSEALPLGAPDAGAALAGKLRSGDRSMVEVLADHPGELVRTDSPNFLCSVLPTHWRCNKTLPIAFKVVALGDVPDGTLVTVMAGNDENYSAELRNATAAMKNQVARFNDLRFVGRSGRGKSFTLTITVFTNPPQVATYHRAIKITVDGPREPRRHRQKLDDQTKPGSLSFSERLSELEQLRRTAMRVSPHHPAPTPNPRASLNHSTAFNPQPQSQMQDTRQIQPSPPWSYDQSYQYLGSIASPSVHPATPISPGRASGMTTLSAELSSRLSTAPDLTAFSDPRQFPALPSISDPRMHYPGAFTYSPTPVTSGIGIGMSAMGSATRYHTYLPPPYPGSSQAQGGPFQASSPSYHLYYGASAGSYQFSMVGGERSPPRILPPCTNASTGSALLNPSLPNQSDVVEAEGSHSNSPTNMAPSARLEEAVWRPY
Description: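 gcPBM on 36-bp genomic-derived probes (partner site mutated) containing one RUNX1 site and no ETS1 site. Recombinant human RUNX1 (2 nM) was incubated alone or with ETS1 (25 nM) and detected by anti-RUNX1 antibody fluorescence. Values are medians over 4 replicate spots (not normalised). The probes sit in constant array flanks that are not printed.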

Question: ACGCCGCGCATACGCGCTTTACGGCGGCCGCAAAAT was tested. Which RUNX1 binding intensity did it give?
Answer: The RUNX1 binding intensity was 801.

Question: CACCTTTGTTGTGGTTTGTAAACGGAGACAAAAACA was tested. Which RUNX1 binding intensity did it give?
Answer: Its RUNX1 binding intensity is 1460.

Question: TTGGCCTCGCCGGGACCCCTTGCACCGCGGACACAG was tested. Which RUNX1 binding intensity did it give?
Answer: Its RUNX1 binding intensity is 776.

Question: With TCCACAATTCCCAGGAGTCTCTGCGGCCGCGCGGAG as the sequence, how does the RUNX1 binding intensity read?
Answer: Its RUNX1 binding intensity is 830.

Question: How did the RUNX1 binding intensity turn out when GACGCAGCATGAGGTGGAGGTGTAGAATGTGGTGCT was run?
Answer: The RUNX1 binding intensity was 760.

Question: With CTCAGCCCACCGCTGCGCGGCCGAAAGTCGGAGGTT as the sequence, how does the RUNX1 binding intensity read?
Answer: The RUNX1 binding intensity was 760.

Question: How did the RUNX1 binding intensity turn out when AGCACCACATTCTACACCTCCACCTCATGCTGCGTC was run?
Answer: The RUNX1 binding intensity was 1180.

Question: TTCTGTGGGGACAATTAGGGTTTCTGGGTTTTCTGA was tested. Which RUNX1 binding intensity did it give?
Answer: The RUNX1 binding intensity was 865.

Question: With TTTGCACACATGCTGGCCTCCGCCTGACCACCTCCT as the sequence, how does the RUNX1 binding intensity read?
Answer: The RUNX1 binding intensity was 985.

Question: With AGTATACTGTGGTGAGAAACTGCCTGCCATACCAGC as the sequence, how does the RUNX1 binding intensity read?
Answer: The RUNX1 binding intensity was 824.

Question: With AGCCGTGGTCAGCAGCAGCACGACTGCCGCCTCCGC as the sequence, how does the RUNX1 binding intensity read?
Answer: Its RUNX1 binding intensity is 770.

Question: TCGCCCGCCGCTTCATGTCGCGGCGCCGCAGAGGCC was tested. Which RUNX1 binding intensity did it give?
Answer: Its RUNX1 binding intensity is 781.

Question: Which RUNX1 binding intensity does the source give for CCGGGACCGCGGCTTGGGCTCACGGCCACTGCCGAC here?
Answer: The RUNX1 binding intensity was 703.

Question: Which RUNX1 binding intensity does the source give for CATGAGAAACACCCTGCCCAACCACCTGACTACAAG here?
Answer: The RUNX1 binding intensity was 1080.

Question: CTGACAGCCTCCGCACAAAGCGCGGTCTATTTCTCC was tested. Which RUNX1 binding intensity did it give?
Answer: Its RUNX1 binding intensity is 918.

Question: With CACTTGGTCTTGCTGCCCTTGTGGCCCTAACACCCT as the sequence, how does the RUNX1 binding intensity read?
Answer: The RUNX1 binding intensity was 841.

Question: With ATCTTGTTCAGGCTCAAAGGGAAACCGCTGCTTTTC as the sequence, how does the RUNX1 binding intensity read?
Answer: Its RUNX1 binding intensity is 914.

Question: Which RUNX1 binding intensity does the source give for CCACTAGCAGCAAAACGGGCCGAGGGACCGCAAGCA here?
Answer: Its RUNX1 binding intensity is 821.

Question: Which RUNX1 binding intensity does the source give for ACCCCGAAAGTGTGGGCGCGGCTGCGGTTTAACCCG here?
Answer: Its RUNX1 binding intensity is 7200.

Question: CGGCCCCCGGGGTGGTTAGCGCTTACGGGGTCGAAG was tested. Which RUNX1 binding intensity did it give?
Answer: The RUNX1 binding intensity was 714.

Question: Which RUNX1 binding intensity does the source give for GTCGCCGGGATCACCGCAAACGCTTGCTGCTTGCGC here?
Answer: Its RUNX1 binding intensity is 1190.

Question: How did the RUNX1 binding intensity turn out when GTAGGGGAGGGACCGCAGGGAGGCGGCAGTCCTTGT was run?
Answer: The RUNX1 binding intensity was 931.

Question: For GAGGTGGTCAGAGCCTCCCTTGACATGAAACAAGAA, which RUNX1 binding intensity is on record?
Answer: Its RUNX1 binding intensity is 724.

Question: ATGTTAACACCCTGCCATGAAAACCGCAAGAAGGGC was tested. Which RUNX1 binding intensity did it give?
Answer: The RUNX1 binding intensity was 11200.

Question: Which RUNX1 binding intensity does the source give for TGCTTCCCTTCAGTGCCGACAGCGAAAACCGCTGCC here?
Answer: The RUNX1 binding intensity was 795.

Question: For TTGATAGCAAACCACACTCGGCACAGAAAGGAGAAC, which RUNX1 binding intensity is on record?
Answer: Its RUNX1 binding intensity is 1020.

Question: GCCGATGAGGAGGTGAGGGCCAACCACACTGCTCAG was tested. Which RUNX1 binding intensity did it give?
Answer: The RUNX1 binding intensity was 870.

Question: With ACGTCATCCCGCAGGGCTGGCGCGCCCGGCGCAGTC as the sequence, how does the RUNX1 binding intensity read?
Answer: Its RUNX1 binding intensity is 779.

Question: Which RUNX1 binding intensity does the source give for CACCTCCCACTCACCACAGAGTTTCATGGTGTTTTA here?
Answer: The RUNX1 binding intensity was 1090.

Question: With CCATTCTTACGGTGGAGATGGCTGCGGCCGTGGCGG as the sequence, how does the RUNX1 binding intensity read?
Answer: Its RUNX1 binding intensity is 815.

Question: For CCGAGTGGCGGTTGTTTCAAGATGGCGGAGGTGGCA, which RUNX1 binding intensity is on record?
Answer: The RUNX1 binding intensity was 789.5 ± 6.2.

Question: With CAGCATGTGGGTGCACACACCGATTCCTTAGAGGTT as the sequence, how does the RUNX1 binding intensity read?
Answer: The RUNX1 binding intensity was 811.

Question: With AGTGCTGTGGTTTGACTTTGTTTTTACTGTAGCCAG as the sequence, how does the RUNX1 binding intensity read?
Answer: Its RUNX1 binding intensity is 1880.

Question: With GCAATCTTGACCACAACATGGAGACAGGCAATCAAA as the sequence, how does the RUNX1 binding intensity read?
Answer: The RUNX1 binding intensity was 1540.

Question: With CACCCCGCCTCTGCGGGACCACTTCAGGCGCCTTCT as the sequence, how does the RUNX1 binding intensity read?
Answer: Its RUNX1 binding intensity is 876.

Question: How did the RUNX1 binding intensity turn out when TCCTGTGGCTTTGGGGTTCCTTGTTGCCTGGGCTGG was run?
Answer: The RUNX1 binding intensity was 1110.

Question: Which RUNX1 binding intensity does the source give for CCTTTGTTGTGGTTTTTGCAGAAAGAGAAGGGTTAG here?
Answer: The RUNX1 binding intensity was 10600 ± 540.

Question: How did the RUNX1 binding intensity turn out when AGCGCCACCGCAGTGATGCAAGTCGGCAGTTGTAGT was run?
Answer: The RUNX1 binding intensity was 926.

Question: How did the RUNX1 binding intensity turn out when TCGTGAAAAAGGAGGTGGATAAAGTGGTTACGGCAA was run?
Answer: Its RUNX1 binding intensity is 779.

Question: CGTTTACTGTGGCTGCAGCTCTCCCCACCCACACAC was tested. Which RUNX1 binding intensity did it give?
Answer: Its RUNX1 binding intensity is 979.

Question: Which RUNX1 binding intensity does the source give for GTAGTAAGTTGTGGTTAAAAGAGAGGACGTTCAGAG here?
Answer: The RUNX1 binding intensity was 7590.

Question: With TCTGGGAGATGGAGTTCACAGCGCTGCGGGGCCGGA as the sequence, how does the RUNX1 binding intensity read?
Answer: Its RUNX1 binding intensity is 674.

Question: Which RUNX1 binding intensity does the source give for CTGGAACCGCAGGATCCTTGCTGCGTCCTCTCGGTC here?
Answer: The RUNX1 binding intensity was 2340.

Question: With TTTGTTGTTCAGGGTGCGAGGCGGCCGCAGCTTCCA as the sequence, how does the RUNX1 binding intensity read?
Answer: Its RUNX1 binding intensity is 936.

Question: For GACAACCTACCACAGCCTTCCTTTCGGGCGCTCAGG, which RUNX1 binding intensity is on record?
Answer: Its RUNX1 binding intensity is 1040.

Question: How did the RUNX1 binding intensity turn out when TGACGGCTGCACGGGCGCAGCGGCGGCCCGCAGGGG was run?
Answer: The RUNX1 binding intensity was 736.

Question: With TGTTACCACTGTTAGACTAGAGAGCATGCTGTTGTT as the sequence, how does the RUNX1 binding intensity read?
Answer: The RUNX1 binding intensity was 841.

Question: With CTTCTTGCTGCTGAGACTGATACAGCCCGCAAAGCT as the sequence, how does the RUNX1 binding intensity read?
Answer: The RUNX1 binding intensity was 816.

Question: How did the RUNX1 binding intensity turn out when ACGTCTGTTTACTGTGATTGAAACCGCAAGAAGAAG was run?
Answer: Its RUNX1 binding intensity is 9630.

Question: With AACTGGGCTGAAAGAACGGCTAACCGCAAGCTGCCG as the sequence, how does the RUNX1 binding intensity read?
Answer: Its RUNX1 binding intensity is 13200.

Question: For TGTGGCAACCACAGCCCCAAAACAAAGAGGAGACAC, which RUNX1 binding intensity is on record?
Answer: Its RUNX1 binding intensity is 1040.

Question: With GGTGGACCTGTGGTTTGCAACACAGAAAGAGACTAT as the sequence, how does the RUNX1 binding intensity read?
Answer: Its RUNX1 binding intensity is 1640.

Question: How did the RUNX1 binding intensity turn out when AGAGTCTTTTTTACTGAGCGTTTGCGGTTTTGACTT was run?
Answer: The RUNX1 binding intensity was 8560.

Question: For CCTAAGTAACCACATTCTCGCTTGCTCCTTCCACAC, which RUNX1 binding intensity is on record?
Answer: Its RUNX1 binding intensity is 3680.

Question: Which RUNX1 binding intensity does the source give for ACTCTGCGGCCCAGCTGCTTCTGTGCACAGGCAATA here?
Answer: Its RUNX1 binding intensity is 791.

Question: With AGGCTTTGCTGCCACAAACTTTCGTGCCACGAACCT as the sequence, how does the RUNX1 binding intensity read?
Answer: Its RUNX1 binding intensity is 779.

Question: GAAACCACAACCTACCCCAGCCTTACTTTCGGGCGC was tested. Which RUNX1 binding intensity did it give?
Answer: Its RUNX1 binding intensity is 3300.

Question: With CCCCTTGCCGTTCTCCGAAAGTGCGCGGGTTGGAGC as the sequence, how does the RUNX1 binding intensity read?
Answer: Its RUNX1 binding intensity is 868.

Question: Which RUNX1 binding intensity does the source give for TAGGGGGGCGCGGTGAGCCCCGGCGGGAATCGAAGC here?
Answer: Its RUNX1 binding intensity is 716.

Question: Which RUNX1 binding intensity does the source give for TTTATCCTTATTTGCTGGCTTCGCCCACAAGCACAG here?
Answer: The RUNX1 binding intensity was 1010.

Question: Which RUNX1 binding intensity does the source give for CTGCCTGCCCCACAGCATGCAGGGACAGGCAGTGGG here?
Answer: The RUNX1 binding intensity was 633.

Question: CGAGTCAGCAAATCACAGCTCTGCGGGTGGGCTCCT was tested. Which RUNX1 binding intensity did it give?
Answer: Its RUNX1 binding intensity is 739.

Reference: the supplement of paper PMC10681739
